In PubChem BioAssay:
Activity calls are given as the source filed them.

Assays:
[1] = test system: Lefty1; test: Lefty1 protein binding to printed compounds – biochemical, small-molecule microarray, 635/667 nm fluorescence, primary screen (AID 1139); settings: fluorescence 635/667, higher = more signal
[2] = test system: wheat germ agglutinin (Triticum aestivum), Alexa647-labelled; test: Alexa647-WGA lectin binding to printed small molecules – biochemical, small-molecule microarray, 635/667 nm fluorescence, artefact control for SMM control-protein annotation, profiling panel (AID 1140); settings: WGA-A647 binding, 635 nm fluorescence, higher = more signal;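 also: score merges 667 nm feature emission with signal to noise over triplicate slides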
[3] = molecular target: Luciferin 4-monooxygenase (Photinus pyralis) (UniProt P08659); test: inhibition of purified Photinus pyralis luciferase – biochemical, luminescence, purified enzyme, 2006 set, primary screen (AID 1141); settings: purified firefly luciferase, SteadyGlo luminescence, 30 min; higher = more signal, called active from +8 up or from −8 down;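 also: cell-free assay with purified firefly luciferase at 100 ng per well in PBS; test concentration not given here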
Luciferin 4-monooxygenase (Photinus pyralis), sequence (P08659 whole entry, looked up): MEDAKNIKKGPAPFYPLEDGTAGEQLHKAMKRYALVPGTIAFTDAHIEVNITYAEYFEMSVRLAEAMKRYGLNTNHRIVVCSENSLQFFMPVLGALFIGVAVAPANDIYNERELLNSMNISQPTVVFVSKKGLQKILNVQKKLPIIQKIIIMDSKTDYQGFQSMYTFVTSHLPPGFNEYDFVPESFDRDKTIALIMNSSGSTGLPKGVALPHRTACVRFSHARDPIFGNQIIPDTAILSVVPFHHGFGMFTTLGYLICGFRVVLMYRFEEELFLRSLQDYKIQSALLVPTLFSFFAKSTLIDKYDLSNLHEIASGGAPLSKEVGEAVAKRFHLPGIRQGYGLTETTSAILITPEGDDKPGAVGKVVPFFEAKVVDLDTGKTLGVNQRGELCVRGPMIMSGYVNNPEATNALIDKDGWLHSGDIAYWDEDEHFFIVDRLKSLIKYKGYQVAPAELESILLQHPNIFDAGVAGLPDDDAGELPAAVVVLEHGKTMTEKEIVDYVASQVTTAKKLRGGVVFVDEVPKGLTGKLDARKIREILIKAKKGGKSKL

[4] = test system: Wnt5a (protein binding on small-molecule microarray); test: small molecules binding Wnt5a protein – biophysical, small-molecule microarray, 635/667 nm fluorescence, primary screen (AID 1142); settings: 635 nm fluorescence, higher = more signal;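 also: fluorescence read at 667 nm with signal to noise per printed feature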
[5] = ATP-based viability of Huh7 replicon cells – cell-based, CellTiter-Glo luminescence, basal, 48 h, cytotoxicity control for HCV replication inhibitor project, primary screen (AID 1143); settings: higher = more signal, called active from +8 up or from −8 down;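 also: Huh7 hepatoma cells carrying a hepatitis C replication reporter with no stimulus; test concentration not given here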
[6] = basal CRE-LacZ reporter activity in PC12 – cell-based, unstimulated, primary screen (AID 1145); settings: no forskolin, luminescence, 4.5 h, higher = more signal, called active from +8 up or from −8 down
[7] = forskolin-driven CRE-LacZ activity in PC12 – cell-based, CRE-LacZ reporter, forskolin-stimulated, primary screen (AID 1146); settings: luminescence, 4.5 h, higher = more signal, called active from +8 up or from −8 down;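 also: PC12 cells with 6xCRE LacZ reporter stimulated by forskolin 10 µM; beta-galactosidase reporter signal reflecting CREB driven transcription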
[8] = molecular target: Streptavidin (Streptomyces avidinii) (UniProt P22629); test: compounds binding control protein streptavidin – biophysical, small-molecule microarray, 635/667 nm fluorescence, artefact control for SMM compound annotation, primary screen (AID 1147); settings: higher = more signal;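 also: signal reflects streptavidin binding to arrayed compounds as a control protein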
Streptavidin (Streptomyces avidinii), sequence (P22629 whole entry, looked up): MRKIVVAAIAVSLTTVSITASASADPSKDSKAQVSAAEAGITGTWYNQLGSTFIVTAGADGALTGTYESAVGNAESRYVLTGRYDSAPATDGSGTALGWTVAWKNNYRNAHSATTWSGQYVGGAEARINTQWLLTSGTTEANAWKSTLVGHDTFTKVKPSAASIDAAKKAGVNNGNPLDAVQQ

[9] = probe aInhba binding on compound microarray – biochemical, small-molecule microarray, 635/667 nm fluorescence, primary screen (AID 1148); settings: higher = more signal;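 also: score merges 667nm spot fluorescence with signal-to-noise for antibody binding to printed compounds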
[10] = molecular target: Torsin-1A (Homo sapiens) (UniProt O14656); test: TOR1A wild-type binding on microarray – cell lysate, small-molecule microarray, lysate, 635/667 nm, primary screen (AID 1149); settings: COS7 hTOR1A-WT lysate, 635 nm fluorescence, higher = more signal
Torsin-1A (Homo sapiens), sequence (O14656 whole entry, looked up): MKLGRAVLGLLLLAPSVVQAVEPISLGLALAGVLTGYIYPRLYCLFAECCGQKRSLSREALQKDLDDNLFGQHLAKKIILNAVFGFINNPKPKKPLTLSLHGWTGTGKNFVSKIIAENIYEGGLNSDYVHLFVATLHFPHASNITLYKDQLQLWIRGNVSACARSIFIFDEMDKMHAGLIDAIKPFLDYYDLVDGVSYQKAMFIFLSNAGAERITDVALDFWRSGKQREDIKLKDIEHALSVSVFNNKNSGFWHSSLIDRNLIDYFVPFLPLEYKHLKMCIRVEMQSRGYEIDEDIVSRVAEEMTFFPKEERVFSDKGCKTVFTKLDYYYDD

[11] = molecular target: Torsin-1A (Homo sapiens) (UniProt O14656); test: torsin A mutant lysate binding on microarrays – cell lysate, small-molecule microarray, COS7 lysate, 635/667 nm fluorescence, primary screen (AID 1150); settings: COS7 hTOR1A mutant lysate, 635 nm fluorescence, higher = more signal;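 also: score pools 667 nm emission and signal to noise measuring lysate protein binding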
[12] = test system: Sonic hedgehog protein (Shh); test: Sonic hedgehog microarray binding compounds – biochemical, small-molecule microarray, 635/667 nm fluorescence, primary screen (AID 1151); settings: 635 nm fluorescence, higher = more signal;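 also: Shh protein binding to compounds spotted on small-molecule microarray slides; score combines spot fluorescence intensity with signal-to-noise across triplicate slides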
[13] = optical density shifts of acrAB sulA E. coli – strain DRC41, OD650, 48 h, E. coli filamentation inducer project, primary screen (AID 1152); settings: higher = more signal, called active from +8 up or from −8 down;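 also: E. coli MC1000 strain DRC41 lacking acrAB efflux pump and sulA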
[14] = probe aLefty1 binding on compound microarray – biochemical, small-molecule microarray, 635/667 nm fluorescence, primary screen (AID 1153); settings: higher = more signal;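 also: score merges spot fluorescence with signal-to-noise ratio from the scanned slide images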
[15] = plasmodial surface anion channel blockers, osmotic lysis – cell-based, P. falciparum Indochina, OD700, 1 h, primary screen (AID 1154); settings: P. falciparum Indochina infected RBC osmotic lysis, higher = more signal, called active from +8 up or from −8 down
[16] = plasmodial surface anion channel blockers, osmotic lysis – cell-based, P. falciparum Indochina, OD700, 2 h, primary screen (AID 1155);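 also: lysis reports solute entry through the parasite surface anion channel PSAC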; settings: P. falciparum Indochina infected erythrocytes, higher = more signal, called active from +8 up or from −8 down
[17] = changes in parasitized red cell lysis, either direction – P. falciparum Indochina, OD700, 3 h, PSAC antagonist project, primary screen (AID 1156); settings: P. falciparum-infected erythrocytes, osmotic lysis, higher = more signal, called active from +8 up or from −8 down
[18] = plasmodial surface anion channel blockers, osmotic lysis – cell-based, P. falciparum Indochina, OD700, 18 h, primary screen (AID 1157); settings: P. falciparum Indochina infected erythrocytes, osmotic lysis OD700, 18 h; higher = more signal, called active from +8 up or from −8 down
[19] = S6 kinase pathway phospho-S6 level changes – cell-based, A549, cytoblot, luminescence, serum-stimulated, primary screen (AID 1158); settings: 5 h, higher = more signal;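 also: serum-stimulated A549 lung adenocarcinoma cells; signal is phosphorylated S6 detected by cytoblot immunostaining with HRP secondary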
[20] = molecular target: NADPH oxidase 2 (Homo sapiens) (UniProt P04839); test: compounds shifting NOX2 Amplex Red fluorescence – cell-based, HEK293-NOX2, PMA-stimulated, NOX inhibitor project, primary screen (AID 1159); settings: 45 min, higher = more signal, called active from +8 up or from −8 down; also: test concentration not given here
NADPH oxidase 2 (Homo sapiens), sequence (P04839 whole entry, looked up): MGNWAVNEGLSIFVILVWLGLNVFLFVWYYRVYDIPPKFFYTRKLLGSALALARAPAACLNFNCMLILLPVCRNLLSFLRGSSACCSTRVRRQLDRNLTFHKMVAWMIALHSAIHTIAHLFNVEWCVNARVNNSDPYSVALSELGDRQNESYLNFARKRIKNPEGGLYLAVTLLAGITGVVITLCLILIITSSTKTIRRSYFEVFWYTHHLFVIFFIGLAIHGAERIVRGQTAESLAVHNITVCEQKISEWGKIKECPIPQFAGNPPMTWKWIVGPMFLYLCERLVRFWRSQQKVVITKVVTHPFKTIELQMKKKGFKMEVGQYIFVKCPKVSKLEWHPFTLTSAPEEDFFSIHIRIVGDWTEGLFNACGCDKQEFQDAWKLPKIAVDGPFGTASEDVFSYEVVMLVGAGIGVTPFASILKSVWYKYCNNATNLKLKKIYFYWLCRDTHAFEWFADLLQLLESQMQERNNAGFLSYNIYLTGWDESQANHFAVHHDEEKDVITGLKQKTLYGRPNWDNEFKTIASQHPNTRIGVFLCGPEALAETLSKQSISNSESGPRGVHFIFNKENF

Compound	composite z-score [1]	composite z-score [2]	z-score [3]	composite z-score [4]	z-score [5]	z-score [6]	z-score [7]	composite z-score [8]	composite z-score [9]	composite z-score [10]	composite z-score [11]	composite z-score [12]	z-score [13]	composite z-score [14]	z-score [15]	z-score [16]	z-score [17]	z-score [18]	z-score [19]	z-score [20]
C=C(/C(=C/C[C@H](OC(=O)c1ccncc1)c1cccc(OCCO)c1)c1cc(C(=O)OC)ccc1OC)C(C)C	0.411	0.844	-0.979 (inactive)	-0.158	-2.09 (inactive)	8.57 (active)	-0.669 (inactive)	0.0287	-0.05	0.607	0.568	0.948	1.17 (inactive)	-0.0984	10.2 (active)	-0.289 (inactive)	1.66 (inactive)	-1.19 (inactive)	0.402	1.62 (inactive)
C=C(COC)C(=O)CC[C@H](OC(=O)c1ccccc1-c1ccccc1C(=O)O)c1ccccc1OCCO	0.655	-0.179	-3.05 (inactive)	0.032	-0.828 (inactive)	0.844 (inactive)	0.122 (inactive)	0.0456	-0.0021	0.241	-0.063	1.2	0.832 (inactive)	-0.196	4.88 (inactive)	0.673 (inactive)	2.51 (inactive)	0.65 (inactive)	-0.541	2.1 (inactive)
C=C(C1=CCN(S(=O)(=O)c2ccc(C)cc2)C1)[C@@H](OC(C)=O)[C@@H]1CCCN1S(=O)(=O)c1ccccc1[N+](=O)[O-]	-0.0118	-1.42	-1.35 (inactive)	0.0375	-4.37 (inactive)	2.02 (inactive)	-1.11 (inactive)	-1.05	-0.128	-0.499	-0.406	0.706	2.47 (inactive)	-0.109	26.3 (active)	17 (active)	0.77 (inactive)	0.623 (inactive)	0.993	0.0272 (inactive)
C=CCNC(=O)[C@@H]1[C@H]2C(=O)O[C@H](c3ccccc3)[C@H](c3ccccc3)N2[C@H](c2ccc(O)cc2)[C@@]12C(=O)Nc1ccccc12	0.52	0.567	-1.03 (inactive)	0.154	-2.84 (inactive)	-0.348 (inactive)	-1.3 (inactive)	-0.171	-0.218	-0.0795	-0.264	1.05	1.88 (inactive)	-0.22	3.11 (inactive)	0.87 (inactive)	0.253 (inactive)	0.983 (inactive)	0.686	-0.00775 (inactive)
C=C(COC)/C(=C/C[C@H](OC(C)=O)c1cccc(OCCO)c1)c1cc(C(=O)OC)ccc1OC	1.72	-1.08	-0.727 (inactive)	0.44	-8.11 (active)	11.5 (active)	-0.4 (inactive)	-0.356	-0.018	1.34	1.22	1.72	1.59 (inactive)	-0.101	10.1 (active)	1.78 (inactive)	-2.63 (inactive)	-0.0354 (inactive)	1.44	-1.94 (inactive)
CN(C)CCCC[C@@H]1NC(=O)[C@@H]2C[C@H](C(=O)NCCCCCNC(=O)CS)[C@H](c3cccc(OCCO)c3)N2C1=O	1.45	0.626	-0.673 (inactive)	0.21	-5.23 (inactive)	-0.39 (inactive)	-1.49 (inactive)	0.07	0.0869	0.672	0.408	2.01	1.97 (inactive)	0.2	2.86 (inactive)	0.159 (inactive)	-2.96 (inactive)	-0.778 (inactive)	2.45	-0.143 (inactive)
O=C1c2ccccc2[C@](Cc2ccccc2I)(C(=O)O)[C@H](c2ccc(CO)cc2)N1Cc1ccccc1Cl	0.0911	0.507	-1.28 (inactive)	0.0716	-1.86 (inactive)	-0.0888 (inactive)	-0.873 (inactive)	0.414	0.112	0.252	1.01	0.0948	1.76 (inactive)	0.122	4.07 (inactive)	-0.442 (inactive)	0.477 (inactive)	-1.07 (inactive)	1.21	1.35 (inactive)
C=C(C(=O)CC[C@@H](OC(C)=O)c1ccccc1OCCO)C(C)C	0.342	-0.242	-1.35 (inactive)	0.235	-4.89 (inactive)	3.88 (inactive)	-1.21 (inactive)	-0.965	-0.0791	0.964	-0.353	1.09	1.19 (inactive)	-0.29	0.425 (inactive)	0.279 (inactive)	-1.49 (inactive)	0.479 (inactive)	-0.258	1.24 (inactive)
NC(=O)N1C(=O)C2C(C1=O)C1C=C(c3ccc(CO)cc3)C2C(C2CC2)N1Cc1cc2c(cc1Br)OCO2 (stereo not given)	0.828	0.216	-2.17 (inactive)	0.0262	-1.15 (inactive)	7.31 (inactive)	-1.34 (inactive)	0.368	0.134	0.32	0.127	1.39	0.737 (inactive)	0.0671	14.4 (active)	0.537 (inactive)	-0.429 (inactive)	-1.43 (inactive)	0.215	2.92 (inactive)
C/C=C/[C@@H](CCn1cc(CCO[Si](C(C)C)(C(C)C)C(C)C)nn1)[Si](C)(C)c1ccc(OC)cc1	-1.16	-2.08	-2.45 (inactive)	-0.569	-3.19 (inactive)	3.29 (inactive)	-1.01 (inactive)	-1.27	-0.39	-0.72	0.741	-0.526	0.415 (inactive)	-0.315	0.305 (inactive)	0.0452 (inactive)	-0.606 (inactive)	-1.92 (inactive)	2.96	-0.937 (inactive)
CC(C)C[C@@H]1NC(=O)[C@@]23C(=O)N[C@@H](Cc4ccccc4)C2[C@H](C)[C@@]2(C)O[C@H]2C3/C=C/CC/C=C/CNC(=O)[C@@H](C)NC1=O (stereo not given in full)	1.5	-0.578	-0.8 (inactive)	0.298	-2.4 (inactive)	2.03 (inactive)	-1.16 (inactive)	0.0315	-0.16	0.418	-0.0123	1.78	2.61 (inactive)	-0.0984	1.31 (inactive)	0.548 (inactive)	0.224 (inactive)	0.5 (inactive)	0.595	0.649 (inactive)
COC(=O)C1=CC(c2ccc(CO)cc2)=CC(C2CC2)N(C)C=C1C(=O)OC (stereo not given)	-0.615	1.28	-1.8 (inactive)	0.138	-3.85 (inactive)	-0.195 (inactive)	-1.75 (inactive)	0.226	0.203	-0.017	1.04	-0.154	2.75 (inactive)	0.223	7.02 (inactive)	0.548 (inactive)	-2.7 (inactive)	-0.382 (inactive)	3.99	-1.7 (inactive)
CCOC(=O)C[C@H]1[C@H](OC(=O)c2ccc(-c3ccccc3)cc2)[C@@H](NC(=O)C2CCCCC2)c2cc(OCCCO)ccc2N1C(=O)c1ccc2ccccc2n1	0.0309	0.388	-0.784 (inactive)	0.0447	-0.0226 (inactive)	3.51 (inactive)	-0.876 (inactive)	0.391	0.0582	0.688	0.525	0.21	2.69 (inactive)	0.0278	1.45 (inactive)	-0.755 (inactive)	-0.0072 (inactive)	-1.16 (inactive)	1.5	1.13 (inactive)
CCCCC(=C=CC[C@H](O)c1cccc(OCCO)c1)CCO	-0.103	-0.602	-0.835 (inactive)	-0.0668	-0.081 (inactive)	4.86 (inactive)	-0.679 (inactive)	-0.209	0.0355	1.13	0.983	0.242	0.892 (inactive)	0.37	11.4 (active)	1.91 (inactive)	1.2 (inactive)	0.774 (inactive)	-0.679	1.06 (inactive)
COc1ccc(C(=O)Nc2cccc(CN3C(=O)[C@@]4(O[C@@H](CCO)[C@H]([Si](C)(C)c5ccc(OC)cc5)[C@H]4C)c4ccccc43)c2)cc1	0.143	0.327	-1.96 (inactive)	0.143	-8.03 (active)	4.03 (inactive)	-2.29 (inactive)	0.182	-0.0523	0.317	0.478	0.626	0.677 (inactive)	-0.0082	9.1 (active)	1.27 (inactive)	-0.984 (inactive)	-0.11 (inactive)	0.487	-6.67 (inactive)
CCOC(=O)C[C@H]1[C@H](OC(=O)c2ccc(-c3ccccc3)cc2)[C@@H](NC(=O)c2ccccc2)c2cc(OCCCO)ccc2N1C(=O)c1ccccc1	-0.0764	0.646	-0.517 (inactive)	0.15	-2.94 (inactive)	0.251 (inactive)	-0.843 (inactive)	0.0439	0.105	0.217	0.792	0.082	2.36 (inactive)	0.167	0.788 (inactive)	-0.846 (inactive)	-0.0889 (inactive)	-1.09 (inactive)	1.58	2.09 (inactive)
